Assay [1] in a line: qHTS assay to identify small molecule agonists of the sonic hedgehog signaling (Shh) pathway (AID 1259368; calls by dose curve;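 note: NIH/3T3-derived 3T3Gli1-Luc cells carrying a stable Gli1-driven firefly luciferase reporter; series mostly up to about 92 µM; nearly all actives have a fitted effect of over 15% in size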). An outline of the steps:
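A Gli1 transcriptional response element controlled firefly luciferase in 3T3Gli1-Luc cells. Compounds and a positive control were added 4 hr after plating, and cells were incubated a further 24 hr at 37 C before luminescence detection.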
(Quantitative high-throughput screening tests each substance at several concentrations.)

Assay [2] can be described thus: qHTS assay to identify small molecule antagonists of the sonic hedgehog signaling (Shh) pathway (AID 1259369; calls by dose curve; note: nearly all actives have a fitted effect of over 45% in size; note: potency is the fitted concentration of half-maximal effect). A digest of the protocol: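 For antagonist detection, the reporter line received test compounds together with conditioned medium, incubated 24hr at 37 C, 5% CO2, then luminescence was recorded following 30min room-temperature luciferase reagent incubation.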

Assay [3] in a line: qHTS assay to identify small molecule agonists of the androgen receptor (AR) signaling pathway in the presence of an antagonist - cell viability counter screen (AID 1259379).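 Note: MDA-kb2 human breast cancer cells carrying an MMTV luciferase reporter; series mostly up to about 92 µM; nearly all actives have a fitted effect of over 25% in size.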 A digest of the protocol: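 Seed MDA-kb2 at 3,000 cells/well; incubate 5 hr, 37C, 0% CO2. Add nilutamide to 3.0uM final, then pin compounds at 15 concentrations. Incubate 16 hr. Add CellTiter-Fluor at 15 hr, read fluorescence after 1 hr.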

Assay [4] is described as follows: qHTS assay to identify small molecule agonists of the estrogen receptor beta (ER-beta) signaling pathway - cell viability counter screen (AID 1259380). Note: nearly all actives have a fitted effect of over 30% in size. An outline of the steps: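 CellTiter-Glo read, 30 min RT, same wells as bla assay; cells ER-beta-UAS-bla HEK293T; 16 hr compound, 37C; medium 2% charcoal-stripped FBS.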
Assay [5] can be described thus: qHTS assay to identify small molecule antagonists of the estrogen receptor beta (ER-beta) signaling pathway - cell viability counter screen (AID 1259382). Note: series mostly up to about 92 µM; nearly all actives have a fitted effect of over 55% in size. A digest of the protocol: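 In this multiplexed counter screen, cells were seeded at 2,000 per well in medium with 2% charcoal-stripped FBS and incubated 6 hr before compound and 1nM final E2 were added. Sixteen hours later, ATP-based luminescence reported viability.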

The target in assay [6] is Estrogen receptor (Homo sapiens) (UniProt P03372). Kind of assay: qHTS assay to identify small molecule agonists of the estrogen receptor alpha (ER-alpha) signaling pathway in the presence of an antagonist (AID 1259383; calls by dose curve; note: nearly all actives have a fitted effect of over 15% in size; note: potency is the fitted concentration of half-maximal effect; for activation: top concentration of the series differs between compounds). An outline of the steps:
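Stably transfected VM7Luc4E2 reporter cells, kept 5 days in charcoal-stripped serum, received ICI-182,780 at 10.0nM final before compound addition. Following 22hr incubation at 37C and 5% CO2, luciferase signal was read by luminescence.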

The target in assay [7] is Thyrotropin receptor (Homo sapiens) (UniProt P16473). As to the kind of experiment: qHTS assay to identify small molecule antagonists of the thyroid stimulating hormone receptor (TSHR) signaling pathway (AID 1259385; calls by dose curve; note: nearly all actives have a fitted effect of over 20% in size). A digest of the protocol: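 TSHR-HEK293 cells (800/well) plated 18 h, then compounds with Ro20-1724 and TSH at 1.5 ng/mL final, 30 min at room temperature. cAMP quantified by HTRF (cAMP-d2/anti-cAMP-cryptate, 1 h); 15 concentrations in triplicate.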
Sequence of Thyrotropin receptor (Homo sapiens) (P16473 whole entry, looked up): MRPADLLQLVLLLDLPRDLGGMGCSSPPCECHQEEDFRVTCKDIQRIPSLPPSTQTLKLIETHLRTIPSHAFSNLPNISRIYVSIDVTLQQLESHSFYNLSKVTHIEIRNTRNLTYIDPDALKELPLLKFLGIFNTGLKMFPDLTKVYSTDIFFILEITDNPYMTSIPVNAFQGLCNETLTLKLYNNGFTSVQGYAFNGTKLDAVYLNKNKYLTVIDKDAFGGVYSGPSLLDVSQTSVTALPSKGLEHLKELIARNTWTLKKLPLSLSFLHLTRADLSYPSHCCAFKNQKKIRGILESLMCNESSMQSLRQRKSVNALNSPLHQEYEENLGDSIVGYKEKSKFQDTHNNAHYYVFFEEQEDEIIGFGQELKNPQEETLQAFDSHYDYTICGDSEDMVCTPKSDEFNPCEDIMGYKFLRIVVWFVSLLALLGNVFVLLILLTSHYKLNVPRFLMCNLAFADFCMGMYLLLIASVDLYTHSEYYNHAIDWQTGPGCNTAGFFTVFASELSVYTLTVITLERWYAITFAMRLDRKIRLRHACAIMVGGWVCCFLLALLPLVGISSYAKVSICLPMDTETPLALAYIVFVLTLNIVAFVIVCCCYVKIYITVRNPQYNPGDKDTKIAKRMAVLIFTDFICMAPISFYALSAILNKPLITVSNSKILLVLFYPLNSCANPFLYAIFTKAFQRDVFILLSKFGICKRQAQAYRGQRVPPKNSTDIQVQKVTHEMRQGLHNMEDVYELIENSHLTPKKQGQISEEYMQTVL

Assay [8] in a line: qHTS assay to identify small molecule agonists of the estrogen receptor alpha (ER-alpha) signaling pathway in the presence of an antagonist - cell viability counter screen (AID 1259386).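 Note: series mostly up to about 92 µM; cells exposed to compounds for 22 h at 37 °C before the viability read; nearly all actives have a fitted effect of over 30% in size.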 A digest of the protocol: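 Viability counter screen using VM7Luc4E2 (full-length ER-alpha, four ERE-luciferase). The cells were treated with compounds alongside ICI-182,780 10.0nM for 22hr, and live-cell protease fluorescence was quantified with CellTiter-Fluor.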

The target in assay [9] is Progesterone receptor (Homo sapiens) (UniProt P06401). As to the kind of experiment: qHTS assay to identify small molecule agonists of the progesterone receptor (PR) signaling pathway (AID 1346784; calls by dose curve; note: nearly all actives have a fitted effect of over 30% in size). A digest of the protocol: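 Compounds were tested for PR agonism in HEK 293T cells bearing a beta-lactamase gene under UAS control. Treatment lasted 16 hr at 37C; signal came from fluorescence of a FRET substrate.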
Sequence of Progesterone receptor (Homo sapiens) (P06401 whole entry, looked up): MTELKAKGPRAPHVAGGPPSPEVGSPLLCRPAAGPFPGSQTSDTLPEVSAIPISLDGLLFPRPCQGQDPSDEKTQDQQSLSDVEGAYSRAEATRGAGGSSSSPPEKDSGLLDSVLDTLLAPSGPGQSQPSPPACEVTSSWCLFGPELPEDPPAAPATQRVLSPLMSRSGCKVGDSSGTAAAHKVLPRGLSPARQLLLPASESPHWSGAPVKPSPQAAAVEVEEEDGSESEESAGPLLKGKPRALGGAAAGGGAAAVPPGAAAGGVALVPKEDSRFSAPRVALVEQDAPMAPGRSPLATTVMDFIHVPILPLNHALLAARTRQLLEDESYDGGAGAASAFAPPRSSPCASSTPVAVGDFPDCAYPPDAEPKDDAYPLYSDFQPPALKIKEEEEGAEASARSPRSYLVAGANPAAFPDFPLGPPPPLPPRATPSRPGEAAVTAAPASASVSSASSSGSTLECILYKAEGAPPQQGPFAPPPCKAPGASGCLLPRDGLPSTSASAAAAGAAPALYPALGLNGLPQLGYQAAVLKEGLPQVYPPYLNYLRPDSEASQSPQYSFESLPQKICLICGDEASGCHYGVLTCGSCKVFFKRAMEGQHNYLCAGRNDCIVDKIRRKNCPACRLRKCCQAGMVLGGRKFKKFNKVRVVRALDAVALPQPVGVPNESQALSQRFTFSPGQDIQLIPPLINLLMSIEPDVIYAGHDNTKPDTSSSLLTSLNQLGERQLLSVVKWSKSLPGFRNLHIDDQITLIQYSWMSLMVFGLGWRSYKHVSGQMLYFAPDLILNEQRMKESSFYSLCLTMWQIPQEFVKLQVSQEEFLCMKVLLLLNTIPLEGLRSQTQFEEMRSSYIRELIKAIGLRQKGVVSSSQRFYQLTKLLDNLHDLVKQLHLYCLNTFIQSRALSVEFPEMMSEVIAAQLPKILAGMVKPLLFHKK

Assay [10] shares this target. As to the kind of experiment: qHTS assay to identify small molecule antagonists of the progesterone receptor (PR) signaling pathway (AID 1346795; active = well fitted inhibition curve with a large enough effect in the signal ratio in the repeat runs, not every such curve was filed as active; the % refers to the signal ratio). A digest of the protocol: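 In HEK293T cells bearing the PR-UAS-bla reporter, compound effects on promegestone-driven (1 nM) beta-lactamase expression are assessed after 16 hr using a fluorescent FRET substrate incubated 2 hr at room temperature.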

A short description of assay [11]: qHTS assay to identify small molecule antagonists of the progesterone receptor (PR) signaling pathway - cell viability counter screen (AID 1346798). Note: series mostly up to about 92 µM; nearly all actives have a fitted effect of over 50% in size. A digest of the protocol: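 Following a 4 hr attachment, PR-UAS-bla HEK293T cells in charcoal-stripped FBS medium were exposed to compounds with R5020 for 16 hr; CellTiter-Glo was added and luminescence read after 30 min at room temperature.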

Assay [12] in a line: qHTS assay to identify small molecule agonists of the progesterone receptor (PR) signaling pathway - cell viability counter screen (AID 1346799; calls by dose curve; note: nearly all actives have a fitted effect of over 45% in size). An outline of the steps: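 Here, 3,000 PR-UAS-bla HEK293T cells per well were treated with compounds for 16 hr after a 6 hr preincubation at 37C and 5% CO2; cell viability is the CellTiter-Glo luminescence signal.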
Assay [13] can be described thus: qHTS assay to identify small molecule antagonists of the TGF-beta/Smad signaling pathway - cell viability counter screen (AID 1346824). Note: nearly all actives have a fitted effect of over 50% in size. An outline of the steps:
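SBE-bla HEK 293T cells, incubated overnight, then compound plus 0.25 ng/mL TGF-beta1 (stock added) for 5 hr at 37 C. Viability was read in the same wells by CellTiter-Glo luminescence after 30 min at room temperature.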

Assay [14] can be described thus: qHTS assay to identify small molecule agonists of the TGF-beta/Smad signaling pathway - cell viability counter screen (AID 1346829). Note: top concentration of the series differs between compounds; nearly all actives have a fitted effect of over 45% in size. An outline of the steps:
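Here the cytotoxicity of library compounds is measured in SBE-bla HEK 293T cells treated for 5 hr, using CellTiter-Glo added to wells already read for the beta-lactamase reporter.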

Assay [15] is described as follows: qHTS assay to identify small molecule agonists of the TGF-beta/Smad signaling pathway (AID 1346859; active = well fitted activation curve with a large enough effect in the signal ratio in the repeat runs, not every such curve was filed as active; the % refers to the signal ratio; note: series mostly up to about 77 µM). A digest of the protocol:
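Each well held 4,000 SBE-bla HEK 293T cells incubated overnight before compound addition; 5 hr later the cleavable FRET substrate went on for 2 hr at room temperature, and fluorescence was read at two emissions.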

Assay [16] concerns the target Androgen receptor (Homo sapiens) (UniProt P10275). As to the kind of experiment: qHTS assay to identify small molecule agonists of the androgen receptor (AR) signaling pathway in the presence of an antagonist (AID 1259381; calls by dose curve; note: nearly all actives have a fitted effect of over 15% in size). A digest of the protocol:
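Test compounds at 15 concentrations were incubated for 16hr with MDA-kb2 reporter cells in presence of 3.0uM nilutamide (final). Signal: ONE-Glo luciferase luminescence.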

The nature of assay [17]: qHTS assay to identify small molecule agonists or antagonists of the thyroid stimulating hormone receptor (TSHR) signaling pathway - wild type cell line counter screen (AID 1259384; calls by dose curve). A digest of the protocol: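 Wild-type Hek293 cells, 800/well, 18 h at 37C, then compound with Ro20-1724 for 30 min RT. cAMP by HTRF (cAMP-d2/anti-cAMP cryptate), 1 h RT, fluorescence read. 15 concentrations, triplicates.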

The target in assay [18] is Thyrotropin-releasing hormone receptor (Homo sapiens) (UniProt P34981). Kind of assay: qHTS assay to identify small molecule antagonists of the thyrotropin-releasing hormone receptor (TRHR) signaling pathway (AID 1346877; active = well fitted inhibition curve with a large enough effect in the repeat runs, not every such curve was filed as active; note: series mostly up to about 51 µM). A digest of the protocol: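 Following an 18 h incubation at 37 °C and a 2 h calcium dye load, TRHR-HEK293 cells were exposed to compound (5 min, room temperature) and challenged with TRH, 1 nM final.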
Sequence of Thyrotropin-releasing hormone receptor (Homo sapiens) (P34981 whole entry, looked up): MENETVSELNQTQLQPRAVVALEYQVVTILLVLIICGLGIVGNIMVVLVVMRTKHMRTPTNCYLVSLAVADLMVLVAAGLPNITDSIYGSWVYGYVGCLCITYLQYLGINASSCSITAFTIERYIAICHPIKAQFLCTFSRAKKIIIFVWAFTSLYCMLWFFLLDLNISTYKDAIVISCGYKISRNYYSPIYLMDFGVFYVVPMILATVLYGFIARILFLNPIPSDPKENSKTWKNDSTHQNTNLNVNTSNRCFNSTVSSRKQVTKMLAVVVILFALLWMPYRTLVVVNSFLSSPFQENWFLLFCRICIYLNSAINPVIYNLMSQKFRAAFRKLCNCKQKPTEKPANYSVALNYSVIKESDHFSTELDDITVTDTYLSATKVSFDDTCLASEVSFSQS

In assay [19] the target is Estrogen receptor beta (Homo sapiens) (UniProt Q92731). Kind of assay: qHTS assay to identify small molecule agonists of the estrogen receptor beta (ER-beta) signaling pathway (AID 1259377; active = well fitted activation curve with a large enough effect in the signal ratio in the repeat runs, not every such curve was filed as active; the % refers to the signal ratio; note: potency is the fitted concentration of half-maximal effect). An outline of the steps: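 Read-out: beta-lactamase FRET fluorescence. Cell line: ER-beta-UAS-bla HEK293T in 2% charcoal-stripped FBS. Exposure: 16 hr at 37C. Substrate step: 2 h at room temperature.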
Sequence of Estrogen receptor beta (Homo sapiens) (Q92731 whole entry, looked up): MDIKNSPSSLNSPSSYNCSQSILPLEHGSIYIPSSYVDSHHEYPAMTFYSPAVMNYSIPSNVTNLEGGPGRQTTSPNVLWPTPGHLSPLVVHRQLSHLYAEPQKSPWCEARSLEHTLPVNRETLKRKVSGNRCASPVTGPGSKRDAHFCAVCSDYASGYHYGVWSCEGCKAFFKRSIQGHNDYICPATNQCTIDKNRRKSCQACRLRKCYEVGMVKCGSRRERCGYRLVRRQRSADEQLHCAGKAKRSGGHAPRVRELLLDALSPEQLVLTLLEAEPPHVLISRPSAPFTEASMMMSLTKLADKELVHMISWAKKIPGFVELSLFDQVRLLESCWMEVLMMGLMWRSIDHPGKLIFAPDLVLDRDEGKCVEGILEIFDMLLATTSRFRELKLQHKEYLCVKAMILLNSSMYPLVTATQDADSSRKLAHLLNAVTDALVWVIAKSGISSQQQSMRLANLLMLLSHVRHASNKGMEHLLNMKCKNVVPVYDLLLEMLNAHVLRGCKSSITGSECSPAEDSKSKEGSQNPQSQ

For assay [20] the target is unchanged. As to the kind of experiment: qHTS assay to identify small molecule antagonists of the estrogen receptor beta (ER-beta) signaling pathway (AID 1259378; active = well fitted inhibition curve with a large enough effect in the signal ratio in the repeat runs, not every such curve was filed as active; the % refers to the signal ratio). A digest of the protocol: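 ER-beta-UAS-bla HEK293T cells in 2% charcoal-stripped FBS medium treated with compound plus 1nM final 17-beta-estradiol for 16 hr at 37C. Beta-lactamase reporter read by FRET substrate fluorescence after 2 hours at room temperature.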

The structures appear in SMILES notation. “And” between values parts separate entries of the source, which are not always exact repeats. Equal entries are not always repeated. Inconclusive results are not listed. Where a structure was tested more than once in an assay, its records may differ in their call. The source made the active and inactive calls. Unless noted, calls come from the whole dose curve; as a rule, active = well fitted curve in the direction sought with a large enough effect in the repeat runs; inconclusive = weak or mixed curves; inactive = no such curve, though single readings can be large; an effect the other way counts as inactive or inconclusive.

Sequence of Androgen receptor (Homo sapiens) (P10275 whole entry, looked up): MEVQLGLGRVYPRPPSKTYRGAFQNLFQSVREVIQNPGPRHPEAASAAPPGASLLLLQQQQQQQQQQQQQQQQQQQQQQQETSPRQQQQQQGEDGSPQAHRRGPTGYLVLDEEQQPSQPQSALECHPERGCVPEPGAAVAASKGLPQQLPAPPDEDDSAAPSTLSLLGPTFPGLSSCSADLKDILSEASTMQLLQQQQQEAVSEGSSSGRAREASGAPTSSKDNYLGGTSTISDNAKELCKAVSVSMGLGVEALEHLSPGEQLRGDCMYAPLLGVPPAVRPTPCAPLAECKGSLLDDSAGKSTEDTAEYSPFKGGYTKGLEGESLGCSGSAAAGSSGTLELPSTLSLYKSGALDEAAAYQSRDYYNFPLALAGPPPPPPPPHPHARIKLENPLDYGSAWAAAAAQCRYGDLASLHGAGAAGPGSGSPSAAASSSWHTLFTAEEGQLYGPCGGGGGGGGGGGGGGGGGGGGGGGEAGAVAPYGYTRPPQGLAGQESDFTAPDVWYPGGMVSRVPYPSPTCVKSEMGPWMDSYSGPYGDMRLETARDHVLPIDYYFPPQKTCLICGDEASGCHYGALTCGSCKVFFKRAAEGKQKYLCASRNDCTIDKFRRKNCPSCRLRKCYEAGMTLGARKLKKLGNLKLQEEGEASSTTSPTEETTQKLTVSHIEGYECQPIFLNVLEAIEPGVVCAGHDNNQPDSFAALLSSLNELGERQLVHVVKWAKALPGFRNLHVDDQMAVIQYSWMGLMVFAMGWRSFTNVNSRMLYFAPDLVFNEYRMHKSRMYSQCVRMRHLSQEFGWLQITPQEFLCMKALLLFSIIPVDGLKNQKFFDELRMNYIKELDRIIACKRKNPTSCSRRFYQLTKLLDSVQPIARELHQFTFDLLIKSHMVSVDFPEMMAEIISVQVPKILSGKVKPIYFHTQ
Sequence of Estrogen receptor (Homo sapiens) (P03372 whole entry, looked up): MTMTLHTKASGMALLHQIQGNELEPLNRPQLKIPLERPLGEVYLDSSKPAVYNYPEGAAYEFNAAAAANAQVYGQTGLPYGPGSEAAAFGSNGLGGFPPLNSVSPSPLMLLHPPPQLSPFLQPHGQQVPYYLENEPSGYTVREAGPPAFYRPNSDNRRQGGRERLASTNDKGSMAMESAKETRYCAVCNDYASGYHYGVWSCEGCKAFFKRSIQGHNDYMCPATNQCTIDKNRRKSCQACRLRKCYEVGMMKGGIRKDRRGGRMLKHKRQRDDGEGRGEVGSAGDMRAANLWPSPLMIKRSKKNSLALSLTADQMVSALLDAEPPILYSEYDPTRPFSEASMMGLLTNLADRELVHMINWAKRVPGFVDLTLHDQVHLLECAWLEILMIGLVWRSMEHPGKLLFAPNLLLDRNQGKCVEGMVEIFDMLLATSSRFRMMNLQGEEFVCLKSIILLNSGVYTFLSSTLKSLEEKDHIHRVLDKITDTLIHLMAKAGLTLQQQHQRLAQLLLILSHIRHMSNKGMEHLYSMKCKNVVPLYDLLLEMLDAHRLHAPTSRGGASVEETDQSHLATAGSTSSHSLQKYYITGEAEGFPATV

Turning to `O=C(O)c1ccccc1C(=O)O`, the call in assay [1], in assay [5], in assay [7], in [11], in assay [12] and in assay [13] was inactive. Besides, the compound was called inactive in assay [14] and in [15]. Besides, the Potency entry in assay [2], in assay [3], in assay [4], in [6], in assay [8] and in assay [9] was “inactive” in each case. In addition, the Potency result in assay [10] is “inactive”.

Turning to `COc1ccc(C)cc1N`, the compound was called inactive in assay [1], in assay [5], in assay [17], in assay [7], in assay [11] and in assay [12]. For the same compound, the compound was called inactive in assay [13], in assay [14] and in assay [15]. Also, the Potency result in [2], in [3], in assay [4], in [16], in assay [6] and in [8] was “inactive” each time. Further, the Potency entry in [9] and in assay [10] was “inactive” throughout.

As to `COc1cc(OC)c(C(=O)CCCN2CCCC2)c(OC)c1`, the compound was classed as inactive in assay [1], in [5], in assay [17], in assay [7], in assay [11] and in assay [12]. In addition, the result in [13], in [14] and in assay [15] was inactive. Also, the Potency entry in assay [2], in assay [3], in assay [4], in [16], in assay [8] and in assay [9] was “inactive” each time. The Potency entry in [10] was “inactive”.

With `CC1(C)CC(N)CC(C)(CN)C1` (configuration not stated), the call in assay [1], in assay [5], in [7], in assay [11], in assay [12] and in assay [13] was inactive. Moreover, the call in assay [14], in [15] and in assay [18] was inactive. Moreover, the Potency result in assay [2], in assay [3], in assay [4], in [8], in assay [9] and in [10] was “inactive” in each case. In assay [6], the Potency was 13.9 µM (active) and inactive.

`CNC(=O)Oc1ccc2c(c1)[C@]1(C)CCN(C)[C@@H]1N2C`: the outcome in assay [1], in assay [5], in [7], in [11], in assay [12] and in [13] was inactive. Further, the call in assay [14] and in assay [15] was inactive. For the same compound, the Potency entry in assay [2], in assay [3], in assay [4], in [6], in assay [8] and in [9] was “inactive” in each case. The Potency entry in assay [10] was “inactive”.

Consider `CCCCCCCCCCO`, for which the result in assay [1], in [5], in assay [17], in assay [7], in assay [11] and in assay [12] was inactive. Also, the compound was called inactive in assay [13], in [14], in assay [15] and in [18]. In addition, the Potency result in assay [2], in assay [19], in assay [3], in assay [4], in assay [6] and in assay [8] was “inactive” throughout. Moreover, the Potency result in assay [9] and in assay [10] was “inactive” throughout.

`CC(C)CC(C)O` (configuration not stated): the compound was classed as inactive in [1], in assay [5], in assay [17], in assay [7], in [11] and in assay [12]. In addition, the compound was called inactive in assay [13], in assay [14] and in assay [15]. Besides, the Potency entry in [19], in assay [20], in assay [3], in [4], in assay [6] and in [8] was “inactive” each time. For the same compound, the Potency entry in assay [9] and in assay [10] was “inactive” each time.

Take `COCCCN`: the call in assay [1], in [5], in assay [17], in assay [7], in [11] and in assay [12] was inactive. In addition, the call in [13], in assay [14] and in assay [15] was inactive. For the same compound, the Potency result in assay [2], in [4], in [6], in assay [8], in assay [9] and in assay [10] was “inactive” each time.

In the case of `C[C@]12CC[C@@H]3c4ccc(O)cc4CC[C@H]3[C@@H]1C[C@@H](O)[C@@H]2O`, the outcome in [1], in assay [5], in [7], in assay [11], in [12] and in assay [13] was inactive. In addition, the outcome in assay [14] and in [15] was inactive. For the same compound, the Potency in assay [2] was 13.7 µM (active) and 5.96 µM (active); in assay [19], 4.3 nM (active) and 3 nM (active). For the same compound, the Potency entry in assay [3], in [8] and in [9] was “inactive” throughout.
